ST2 IL33 inh = IL1RL1 inhibition. Q01638. AlphaLISA ST2-Fc/biotin-IL-33 interaction, 1 h. inhibition, % for hits at 17 µM. 78,000 compounds, 2.3% hits. AID 1259354; in the data active means inhibition above about 30%
Target sequence (Q01638 whole entry, looked up): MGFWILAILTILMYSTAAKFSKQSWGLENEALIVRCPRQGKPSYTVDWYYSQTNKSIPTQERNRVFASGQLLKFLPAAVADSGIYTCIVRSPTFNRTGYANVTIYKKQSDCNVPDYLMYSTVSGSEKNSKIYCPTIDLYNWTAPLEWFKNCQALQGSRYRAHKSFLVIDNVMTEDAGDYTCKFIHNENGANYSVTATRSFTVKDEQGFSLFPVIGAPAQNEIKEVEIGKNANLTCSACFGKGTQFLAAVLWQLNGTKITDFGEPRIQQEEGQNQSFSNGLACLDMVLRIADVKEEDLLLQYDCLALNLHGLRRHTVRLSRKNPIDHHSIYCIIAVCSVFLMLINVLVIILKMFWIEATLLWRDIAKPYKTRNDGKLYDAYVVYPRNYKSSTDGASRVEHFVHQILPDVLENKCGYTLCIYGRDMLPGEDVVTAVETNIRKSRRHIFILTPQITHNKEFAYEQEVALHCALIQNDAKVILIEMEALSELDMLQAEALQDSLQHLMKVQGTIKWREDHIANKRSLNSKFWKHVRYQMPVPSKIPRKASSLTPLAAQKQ
Each line names hits and unclear results; the compound was inactive in the other large screens; ! = not confirmed by another sample. The full list was thinned out, with hits kept by preference.

CCC(=O)N1c2ccccc2-c2nnc(SC)nc2OC1CC (stereo not given)	none
NC(=O)C1CCN(C2CCN(C(=O)c3ccc4nc5ccccc5c(=O)n4c3)CC2)CC1	none
CC(C)(C)NC(=O)C1CCCN1S(=O)(=O)c1cccc2nsnc12 (stereo not given)	none
COc1ccc2nc3sc(C(=O)NCc4ccccc4OC)cc3cc2c1	none
Cc1ccc(Cl)cc1-c1ccc(/C=C/[N+](=O)[O-])o1	ST2 IL33 inh 51%
COc1ccc(C2C(C(N)=O)=C(C)Nc3nc(SCc4ccccc4)nn32)cc1OC (stereo not given)	none
Cc1ccc(-c2nnc(-c3ccc(Cl)cc3)o2)cc1	none
O=[N+]([O-])c1cc([N+](=O)[O-])c2c(OCc3ccccc3)nsc2c1	ST2 IL33 inh 43.0%
CC1=C(C(N)=O)C(c2cccc(F)c2)n2nc(SCc3ccccc3)nc2N1 (stereo not given)	ST2 IL33 inh 32%!
Cc1nn(-c2ccccc2)c2c1C(c1ccncc1)C(C#N)=C(N)O2 (stereo not given)	ST2 IL33 inh 38.0%
CCc1ccccc1NC(=O)CSc1nc2ccccc2c(=O)n1CCc1ccccc1	none
CCCOc1ccc(-c2nc3s/c(=C\c4cc(OC)ccc4OC)c(=O)n3n2)cc1	none
CC(=O)c1ccc(NC(=O)O[C@@H]2CO[C@H]3[C@@H]2OC[C@@H]3NC(=O)Nc2cccc(C#N)c2)cc1	none
O=c1c2c([nH]c3ccccc13)OCCC2	none
CCOc1ccc(/C=C2\SC(=O)N(CC(=O)N3CCOCC3)C2=O)cc1OCC	none
COCCCNc1ncnc2c1cnn2-c1ccc(Cl)cc1	none
C=CCn1cc(C(=O)NC2CCCCC2C)c(=O)c2cc(S(=O)(=O)N(CC)CC)ccc21 (stereo not given)	none
COc1ccc(CNc2ccc3c(c2)ncn3C2CCCCC2)cc1OC	ST2 IL33 inh 33.0%
Cc1c(C)n2c3c(cccc13)CCC2	ST2 IL33 inh 52.0%
CN(C)c1ccc(/C=C/c2c([N+](=O)[O-])c(=O)n(C)c(=O)n2C)cc1	none
O=C(O)c1cc(-c2cc(C(=O)O)c3ccccc3n2)nc2ccccc12	none
O=C(NCC1CCCN(Cc2ccccc2O)C1)C1(c2ccc(Cl)cc2)CC1 (stereo not given)	none
COc1ccc(-c2cc(NCc3cccnc3)nc3[nH]ccc23)cn1	none
Cc1c(C(=O)N2CCC(C(N)=O)(N3CCCCC3)CC2)sc2ncnc(N3CCOCC3)c12	none
CC(C)C(NS(=O)(=O)c1ccc2c(c1)oc(=O)n2C)C(=O)NC1CCCCCC1 (stereo not given)	none
O=C(Nc1cc(F)ccc1F)[C@H](CSCc1ccccc1)N1Cc2ccccc2C1=O	none
O=C(c1ccc([N+](=O)[O-])cc1Cl)N(Cc1ccccc1)Cc1ccccc1	ST2 IL33 inh 38%
O=C(CN1CCN(Cc2ccc(Cl)cc2)C1=O)NCc1ccco1	none
COc1ccccc1NS(=O)(=O)c1c(C)cc(C)cc1C	none
CC(C)(C)c1ccccc1OCC(O)CN1CCN(c2ccccc2)CC1 (stereo not given)	none
NS(=O)(=O)c1ccc(NC(=O)C2CCN(C(=O)Cc3ccccc3)CC2)cc1	none
Cc1ccc(C(=O)c2c[nH]c3ccc(Br)cc3c2=O)cc1	ST2 IL33 inh 33.0%
CN(C)c1ccc(C(=O)Nc2nc3ccc(Cl)cc3s2)cc1	none
O=C1CCC(C(=O)N2CCOc3ccc(Cl)cc3C2)CN1CCCN1CCOCC1 (stereo not given)	none
O=C(c1ccc(NCc2ccoc2)nc1)N1CCC(N2CCOCC2)CC1	none
CC1(C)C(=O)OC(c2ccccc2[N+](=O)[O-])C(C)(C)C1=O (stereo not given)	none
CCOc1ccc(C2=C/C(=C\c3cccs3)C(=O)O2)cc1	ST2 IL33 inh 31.0%
COc1ccc(CCNC(=O)c2sc3nc(-c4ccc(OC)cc4)ccc3c2N)cc1	none
O=C(c1ccc2nc3cc(Cl)ccc3c(=O)n2c1)N1CCOCC1	none
C=CCn1c(SCC(=O)Nc2sc3c(c2C(=O)OCC)CCC3)nc2ccccc2c1=O	none
O=[N+]([O-])c1ccc(OCCO)c(OCCO)c1	none
Cc1ccccc1N=c1oc2cc(O)ccc2cc1C(N)=O	none
O=[N+]([O-])c1cccc(CN2CCCCCC2)c1	none
O=C(Cn1c(=O)sc2ccccc21)Nc1ccccc1F	none
COc1ccc(OC)c(NS(=O)(=O)c2ccc(NS(=O)(=O)c3ccc(F)cc3)cc2)c1	none
CCCCOc1ccc(/C=C2\N=C(c3cccc([N+](=O)[O-])c3)OC2=O)cc1	none
CCOc1ccc(/C=C2\SC(N3CC(C)OC(C)C3)=NC2=O)cc1OC (stereo not given)	none
O=C(Nc1ccccn1)c1ccc2c(c1)C(=O)N(c1cccc([N+](=O)[O-])c1)C2=O	ST2 IL33 inh 30.0%
COc1ccccc1-n1c(=O)c2c3c(sc2n2cnnc12)CCC3	none
CN(C(=O)CCC(F)(F)F)C1CCCN(CCCc2ccccc2)C1 (stereo not given)	none
O=C(CN1C(=O)S/C(=C\c2ccccc2)C1=O)Nc1nccs1	none
CC(NC(=O)c1nn2c(c1Cl)NC(c1ccco1)CC2C(F)(F)F)c1ccccc1 (stereo not given)	none
Cc1ccc(C2CC(c3ccc(F)cc3)=NN2c2ccccc2)o1 (stereo not given)	ST2 IL33 inh 40.0%
CCc1ccc(C(=O)c2c[nH]c3ccc(CC)cc3c2=O)cc1	none
CN(C(=O)CSc1cc(=O)n(C)c2ccccc12)C1CCCCC1	none
COc1ccc(/C=C2\N=C(c3cccc(I)c3)OC2=O)cc1	ST2 IL33 inh 31.0%
CC(O)(C(=O)O)c1ccccc1 (stereo not given)	none
CN1C[C@@H](NC(=O)c2ccccc2)C[C@H]1c1nc(-c2ccc(F)cc2)no1	none
Clc1ccccc1Nc1cccc2nccnc12	ST2 IL33 inh 39%
N#Cc1ccc(Oc2ccc(Cl)cc2)cc1C#N	none
COC(=O)c1c(NC(=O)CSc2nccn2C)sc2c1CCC(C(C)(C)C)C2 (stereo not given)	ST2 IL33 inh 35%
Cc1ccccc1C1=N/C(=C\C=C\c2ccccc2)C(=O)O1	ST2 IL33 inh 42.0%
Cc1ccc(CNS(=O)(=O)c2ccc3c(c2)C(=O)NC3)cc1	none
Cc1cc2c(c(=O)o1)C(c1ccccc1OCc1ccccc1Cl)C(C#N)=C(N)O2 (stereo not given)	none
N/C(Cc1ccc(Cl)cc1Cl)=N/OC(=O)c1cccs1	none
O=C(NCc1cccnc1)C1CCN(C2CCN(Cc3c(F)ccc(F)c3F)CC2)CC1	none
CCOc1ccc(/C=C2\N=C(c3ccccc3OC)OC2=O)cc1OCC	ST2 IL33 inh 34.0%
Cc1nn(-c2ccccn2)c2c1C(=O)/C(=C/Nc1ccc([N+](=O)[O-])cc1Br)CC2	none
N#C/C(=C\c1ccc(Br)cc1)c1nc(C2CC2)cs1	ST2 IL33 inh 49.0%
COc1ccc([C@@H]2C(C#N)=C(N)S[C@H]2C(=O)c2ccccc2)cc1	none
C=CCOc1ccc(C=Nc2ccc(Cl)cc2)cc1	none
NC(=O)c1ccccc1NC(=O)c1cccc(I)c1	none
CN1C[C@@H](NC(=O)CC(C)(C)CC(=O)O)C[C@H]1c1nc(-c2ccccn2)no1	none
CN1C(=O)C2(CCCN(C(=O)C(=O)Nc3cccc(F)c3)C2)c2ccccc21 (stereo not given)	none
O=c1c(NS(=O)(=O)c2cccc(F)c2)ccc2n1C[C@H]1C[C@@H]2CN(S(=O)(=O)c2cccs2)C1	ST2 IL33 inh 44%
C=C(C)Cn1c(CCCNC(=O)Cc2ccccc2)nc2ccccc21	none
CC1=NN(c2ccc(F)cc2)C(=O)/C1=C/c1ccc(N(C)C)cc1	none
Cc1ccc(-c2ccc(/C=C3/NC(=O)NC3=O)o2)cc1[N+](=O)[O-]	ST2 IL33 inh 41%
